Laboratory results taken from ChEMBL document CHEMBL3988442, “University of Dundee, Small-Polar-MMV Screening Library” (2021).
Screen size: about 48,000 compounds; about 13,000 (27%) showed an effect of 50% or more. This is one part of the list.

Test system: Wolbachia pipientis
Experiment: Anti-Wolbachia Cell-Based Screen
Format: functional
Parameters: scale not given: in the data most compounds retested in dose-response had high values
Details: 5 µM

| SMILES | Percent Effect [%] |
| --- | --- |
| CC(=O)N1CC(=O)N(c2cnn(C)c2)CC12CCN(Cc1ccoc1)C2 (stereo unspecified) | -11.13 |
| O=C(c1ccc2c(c1)OCO2)N1C[C@H](OCC2CC2)[C@H]2COC[C@H]21 | -18.04 |
| NC(=O)c1cccc(NC(=O)CSc2ccc3c(c2)CCC3)c1 | 10.83 |
| O=C(c1ccccc1F)N1CC(c2nc(C3CC3)no2)C1 | 5.464 |
| Cc1ccc(-c2nc(CN3CCC(C(=O)N(C)C)CC3)cs2)o1 | 9.027 |
| CCC(C)C(=O)NS(=O)(=O)c1ccc(C#N)cc1C(F)(F)F (stereo unspecified) | 121.4 |
| CC(C)N1CCC(c2nnc(CN3CCCC3)n2C2CC2)CC1 | -3.352 |
| Cc1occc1C(=O)NC1CCN(C(=O)Nc2cccnc2)CC1 | 26.57 |
| O=C(O)C1(n2ccc(-c3ccco3)n2)CCN(Cc2cccs2)CC1 | 77.42 |
| CC(C)=CCN1CC2(CCN(C(=O)CCn3ccnc3C)CC2)CC1=O | 86.66 |
| O=C(CC1CCCCC1)N1CCN(C(=O)NCc2ccccn2)CC1 | -2.156 |
| COc1ccc(C(=O)N2C[C@@H](NC(=O)N(C)C)[C@H](C(C)C)C2)c(OC)n1 | 83.06 |
| CN1CCCN(C[C@@H]2CN(C(=O)CCc3cn[nH]c3)C[C@@H]2CO)CC1 | 1.74 |
| CN(Cc1ccccc1)C(=O)CN1CCCC(Cn2cncn2)C1 (stereo unspecified) | 97.22 |
| CCOCCN1CCc2cncnc2C1 | 24.85 |
| CN(Cc1ccsc1)C(=O)CN1CCCC(Cn2cncn2)C1 (stereo unspecified) | 109.8 |
| O=C1CCc2cc(-c3csc(CCN4CCCC4=O)n3)ccc2N1 | -1.736 |
| CC(=O)NCC(=O)N1Cc2cnc(CC(C)C)nc2C1 | 15.63 |
| COCCc1ncc(CN2C[C@@H](C(=O)O)[C@H](C(C)C)C2)cn1 | -10.49 |
| CCn1c(C(=O)N2CCCN(CC(N)=O)CC2)cc2ccccc21 | 113.2 |
| Cc1cccc(CN2CC[C@H]3OCC[C@@]3(C(=O)N3CCOCC3)C2)n1 | 83.3 |
| CN(C)C1(CNC(=O)C/C=C/c2ccc(F)cc2)CCOCC1 | 1.504 |

| SMILES | Percent Effect [%] |
| --- | --- |
| Cc1ccsc1CNC(=O)Cc1c(C)nc2c(c1C)c(=O)[nH]n2C | -0.5496 |
| Nc1nccnc1CC1CCCN(Cc2cccc3[nH]ccc23)C1 (stereo unspecified) | 126.9 |
| Cc1nc(-c2ccsc2)sc1C(=O)N1CCn2c(C)nnc2C1 | -8.635 |
| CC1CCC(NS(=O)(=O)CC(=O)Nc2ccccc2N2CCCC2)CC1 (stereo unspecified) | 3.293 |
| COCCN1Cc2nccn2CC(COCc2csc(C)n2)C1.O=C(O)C(F)(F)F.O=C(O)C(F)(F)F (stereo unspecified) | 102.1 |
| Cc1ccc(CN2CCOC3(COCCN(S(C)(=O)=O)C3)C2)s1.O=C(O)C(F)(F)F (stereo unspecified) | -6.803 |
| CN(C)CCN(Cc1cccc(C(F)(F)F)c1)C(=O)c1cc[nH]n1 | 1.923 |
| Cc1cccc(COc2ccc(NC(=O)C(C)NC(N)=O)c(C)c2)c1 (stereo unspecified) | -6.983 |
| CN(C)c1nc(N2CCCC2)nc2c1CCN(C(=O)c1ccoc1)CC2 | -4.722 |
| O=C(NCC1(N2CCOCC2)CCSC1)Nc1ccc(F)cc1 (stereo unspecified) | -9.419 |
| NC(=O)COc1cccc(CN2CCCC2c2ccc[nH]2)c1 (stereo unspecified) | 11.28 |
| Cn1c(=O)ccn(CC(=O)NCC2Cc3ccccc3O2)c1=O (stereo unspecified) | 4.727 |
| CN(C)C(C(=O)NCC1(O)CCCCC1)c1c(F)cccc1F (stereo unspecified) | -3.857 |
| CNS(=O)(=O)c1csc(C(=O)N(C)Cc2sccc2C)c1 | 1.133 |
| COc1ccc(-c2n[nH]c(C)c2CC(=O)NCC2CCOCC2)cc1 | 94.98 |
| N#CCSCCCN1CCN(C(=O)C2CCCC2)CC1 | -2.265 |
| CCn1cc(CN2CCCN(C(=O)c3c(C)oc(C)c3C)CC2)cn1 | 105.9 |
| COCCOCC(=O)Nc1ccccc1F | 116.5 |
| O=C(CCn1cncn1)NCCOc1cccc(Cl)c1 | 114.1 |
| Cc1ccsc1C(Cn1ccnc1-c1ccccc1C(=O)O)N(C)C (stereo unspecified) | -13.02 |
| CSCCC(Nc1nc(C)cc(C)n1)C(=O)NCC1CCOCC1 (stereo unspecified) | 96.94 |
| CC(C)Oc1cc(N2C[C@H](C3CC3)[C@@H](N)C2)nc(N)n1 | 12.97 |

| SMILES | Percent Effect [%] |
| --- | --- |
| Cn1cc(CN2CCCC(CCc3ccc(F)c(F)c3)C2)cn1 (stereo unspecified) | -4.852 |
| COc1ccc(OCc2cc(C(=O)N3CCN[C@H](C)C3)n[nH]2)c(Cl)c1 | -13.06 |
| Cc1ccc(O)c(CN(Cc2ccccc2)Cc2nccs2)n1 | 11.33 |
| CCCn1ncc(C(=O)N(Cc2cccnc2)C[C@@H]2CCC(=O)N2)c1C | -6.874 |
| O=C(NC1CCCN(c2ncccn2)C1)c1cn2ccccc2n1 (stereo unspecified) | -4.664 |
| CC1CN(C(=O)Nc2cc(C(F)(F)F)c[nH]c2=O)CCO1 (stereo unspecified) | 83.43 |
| O=C(O)C(F)(F)F.O=C1COC2(CCN(Cc3ccc(F)cc3)CC2)CN1 | 10.25 |
| CC(C)N1CCOC[C@H]1c1nc(-c2ccncc2)c[nH]1 | 8.176 |
| c1nc2n(n1)CC(NCc1csc(-c3ccsc3)n1)CC2 (stereo unspecified) | -11.03 |
| CN(C(=O)CCOc1ccccc1)C1CCN(CC2CCOC2)CC1 (stereo unspecified) | -10.27 |
| Cc1nc2cc(OCc3nc(C(=O)NC(CO)CO)co3)ccc2s1 | -12.2 |
| CCC1(CNCc2ncc[nH]2)CCCC1 | -14.89 |
| Cn1nc2c(cc1=O)CN(Cc1nc(C(C)(C)C)no1)CC2 | 5.069 |
| Cn1cc(CN2CCc3ncnc(C4CCOC4)c3CC2)cn1 (stereo unspecified) | 2.928 |
| Cn1c(C(=O)N2CCC(C3OCCO3)CC2)c(Cl)c2ccccc21 | 4.597 |
| CC(C)N1CC(C(=O)N2CCc3c(nc(CC4CC4)[nH]c3=O)C2)CC1=O (stereo unspecified) | -6.23 |
| CCCS(=O)(=O)N1C[C@@H](c2nc(C)no2)C[C@H]2OCC[C@H]21 | 120.5 |
| CCOc1cccc(C(=O)N2CCN(c3nccc(OC)n3)CC2)c1 | -0.7298 |
| COc1ccc(C)cc1C(=O)N1C[C@@H](CN(C)CCO)[C@@H](CO)C1 | -25.29 |
| CCc1nnc2n1CCN(C(=O)C(C)COCc1ccccc1)C2 (stereo unspecified) | 5.124 |
| CCC(C)CS(=O)(=O)NC(=O)C1CCC1 (stereo unspecified) | 4.874 |
| CC(C)NC(=O)Nc1ccc(-c2nc3c([nH]2)CCNC3)cc1 | 8.53 |

| SMILES | Percent Effect [%] |
| --- | --- |
| CC(C)(C)c1noc(OCC(=O)NCC(F)(F)F)n1 | 4.463 |
| Cc1ccc2cccc(C(=O)NCCOCC3CC3)c2n1 | 4.026 |
| CC(C)=CCN1CC2(CCN(Cc3ncc[nH]3)CC2)CC1=O | -7.691 |
| CC1(c2ccccc2)CCCN(Cc2cncn2C2CCCC2)C1 (stereo unspecified) | -2.034 |
| O=C(NCC(O)c1cccc(F)c1)c1cccnc1O (stereo unspecified) | -4.303 |
| CCc1cc(C(=O)N2CCc3nc4c(C)csc4c(=O)n3CC2)on1 | 101.2 |
| c1cncc(COCC2CN(Cc3ccsc3)Cc3ccnn3C2)c1 (stereo unspecified) | -8.281 |
| Cc1ccc(CNC(=O)N2CCCC(NS(C)(=O)=O)C2)cc1 (stereo unspecified) | 112.9 |
| COC(=O)C1CCCCN1C(=O)c1ccccc1F (stereo unspecified) | 1.901 |
| O=C(Cc1cccs1)NCC1COCc2c(-c3ccoc3)nnn2C1 (stereo unspecified) | -2.287 |
| CCN1CCN(C(=O)CCC2CCN(C(C)CCC(=O)OC)CC2)CC1 (stereo unspecified) | -3.151 |
| CC(NCC1CCN(CCO)CC1)c1cccc(Cl)c1 (stereo unspecified) | -3.921 |
| CCc1c(C(=O)NCC2CCS(=O)(=O)C2)cnn1-c1ccc(C)cc1 (stereo unspecified) | 0.07541 |
| CSC(C)C(=O)N1CCN(CCO)CC1 (stereo unspecified) | -9.9 |
| O=C(NCC1(O)CCC1)c1c(O)cc(F)cc1F | 120.5 |
| CC(=O)N(Cc1noc(C2CC2)n1)C1CCN(CC(=O)NC2CC2)C1 (stereo unspecified) | 124.3 |
| CCc1c(C(=O)N2CCC3(CCCN(CCO)C3=O)C2)csc1C (stereo unspecified) | 7.73 |
| Cc1noc(CNc2ccc(CC(=O)N3CCSCC3)cc2)n1 | -10.08 |
| COc1cc2cc3c(nc2cc1OC)OCCN(Cc1cccs1)C3 | 120.6 |
| Cc1cc(NC(=O)C2CCCN(C(=O)NCC(C)C)C2)ccn1 (stereo unspecified) | 89.55 |
| N#Cc1ccc(C(=O)N2C[C@H](OCc3cccnc3)[C@H]3COC[C@H]32)cc1 | 101.1 |
| O=C(Nc1cc(C(F)(F)F)ccc1Cl)c1ccc(N2CCOCC2)nn1 | -2.027 |

| SMILES | Percent Effect [%] |
| --- | --- |
| O=C(COCC1CC1)N1CCCC1c1nc(-c2ccccc2F)c[nH]1 (stereo unspecified) | 4.201 |
| CC(=O)N(Cc1noc(C)n1)C1CCN(Cc2ccncc2Cl)C1 (stereo unspecified) | 6.525 |
| CN(Cc1csc(-c2ccccc2)n1)C(=O)CCn1ccccc1=O | -32.35 |
| CCN(C)CCNC(=O)Cc1nc(-c2ccco2)oc1C | -18.21 |
| CC(NC(=O)NCc1cc(Br)cs1)c1ccccn1 (stereo unspecified) | 100.4 |
| CC(=O)N1CCC(Nc2ccc(Br)cc2C#N)C1 (stereo unspecified) | -20.23 |
| CC(C)N1[C@H](Cn2cccn2)C[C@@H]2CN(C3CCOCC3)CC[C@@H]21.O=C(O)C(F)(F)F.O=C(O)C(F)(F)F.O=C(O)C(F)(F)F | 7.148 |
| CN(C)C(=O)CN1CCN(C(=O)c2cnn(-c3ccccc3Cl)c2)CC1 | 104.8 |
| Fc1cnc(N2CC[C@@H]3CN(Cc4ccncc4)CCO[C@@H]3C2)nc1.O=C(O)C(F)(F)F.O=C(O)C(F)(F)F.O=C(O)C(F)(F)F | -11.92 |
| CN(C)C(=O)CN1C[C@@H]2CC[C@H](C1)N(Cc1cccc(Cl)c1Cl)C2 | -2.337 |
| Cc1ccc(CC(=O)N2CCn3cc(Cn4cncn4)nc3C2)cc1 | 8.244 |
| Cc1cc(CNc2ccnn2C)ccc1-n1cncn1 | 1.687 |
| CC(O)CNc1c(NCc2ccco2)c(=O)c1=O (stereo unspecified) | 135.5 |
| CC(C)(C)N1CC(C(=O)N2CCN(CCc3ccccc3)CC2)CC1=O (stereo unspecified) | 4.322 |
| CCn1nc(C)c(CN2CCCC(c3ccc(C(=O)O)cc3)C2)c1C (stereo unspecified) | 3.316 |
| CCS(=O)(=O)N(C)c1ccc(C(=O)N2CCCC(C)C2)cc1 (stereo unspecified) | -1.245 |
| CN(Cc1ccc(-n2cncn2)cc1)Cc1ncc[nH]1 | -14.86 |
| CCc1nc(CCNC(=O)C2CC2)sc1C | -12.51 |
